# High-throughput results as filed in PubChem.
# C8 TRAIL sens – sensitizes caspase-8 expressing cells to TRAIL; NB7+C8 cells + TRAIL, ATPlite viability luminescence; inhibition (viability loss, TRAIL sensitization), % at 10 µM; actives 1% (n = 360,000); AID 624354;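 active = compounds causing at least 50% loss of cell viability in the single-dose screen, relative to plate controls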
# TROY signal inh – blocks TROY-dependent signaling in reporter cells | actives 0.98% (n = 360,000) | Q293 LMP1-TROYcd NF-kB luciferase reporter, 4 h | inhibition, % at 10 µM;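 active = compounds whose plate-normalised and pattern-corrected inhibition of the luciferase reporter signal at the single screening dose is 50% or more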
# HSP90 refold inh – HSP90 refolding inhibition in rabbit reticulocyte lysate; luciferase refolding luminescence, 3 h; inhibition, % at 5.6 µM; actives 0.91% (n = 290,000); AID 1789;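 active = inhibition above the screen-wide mean plus 3 SD, computed separately per campaign, cut at about 16% in these data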;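 note: 0% = DMSO wells and 100% = 60 µM geldanamycin wells; inhibitors lower the luminescence because luciferase stays unfolded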
# Platelet DG rel – platelet dense granule release activity; human platelet-rich plasma, SFLLRN dense granule ATP release, luminescence; inhibition, %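 (compounds screened at 7.5 µM in platelet-rich plasma)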; actives 0.22% (n = 300,000); AID 1663;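 active = mean replicate score, as percent of positive control, at or above 50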
# PPC-1+TRAIL kill – kills PPC-1 cancer cells in the presence of TRAIL | PPC-1 cells + TRAIL, ATPLite viability luminescence | cell killing (% activity), % at 4 µM or 5 µM | actives 0.41% (n = 220,000) | AID 1443;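 active = cell killing above 50% in the first pass at 4 µM, then a duplicate retest at 5 µM averaging 50% or more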;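 note: plate controls were cells with TRAIL plus DMSO for no effect and medium-only wells lacking cells for full effect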
# TWEAK Fn14 block – blocks TWEAK-Fn14 interaction in a reporter cell assay. TWEAK-stimulated Fn14 reporter cells, luciferase luminescence, 8 h. inhibition, % at 10 µM. actives 2% (n = 360,000); in the data active = inhibition above about 50%
# Starred values were filed as active, the others as inactive; . = no result given. The list is not random: actives were taken first. Their share in the collection is about 3.5%.
SMILES,C8 TRAIL sens,TROY signal inh,HSP90 refold inh,Platelet DG rel,PPC-1+TRAIL kill,TWEAK Fn14 block
CC(C)CCNC(=O)c1cc(S(=O)(=O)N2CCC3(CC2)OCCO3)ccc1F,-9,15,.,.,.,0
Nc1nc(N)c2[nH]cnc2n1,.,.,.,-4,.,.
O=C(Nc1nc(-c2nc3ccccc3s2)cs1)c1ccc(S(=O)(=O)N2CCOCC2)cc1,40,64*,-4,-10,-10,78*
COc1ccc(CNC(=O)CC[C@H]2O[C@@H](n3cc(C)c(=O)[nH]c3=O)C[C@@H]2O)cc1,0,-15,.,.,.,1
CCCCC[C@@H](C)N1C[C@H](COCc2ccccc2)Oc2cc(N3CC[C@H](N(C)C)C3)ccc2S1(=O)=O,69*,0,.,.,.,-20
C=COCCCNc1ncnc2sc(-c3ccccc3)cc12,12,-2,4,-3,.,87*
CC(C)COP(=O)(c1ccc(N(C)C)cc1)C(O)c1ccc(N(C)C)cc1 (stereo not drawn),4,3,0,-2,.,20
CCC[C@H](CN[C@@H](CNC)[C@H](C)CC)NCCc1cc(C(F)(F)F)cc(C(F)(F)F)c1,88*,-7,1,-5,.,-72
C(=Cc1nc2ccccc2o1)c1ccc2c(c1)OCO2,80*,58*,.,.,.,86*
COc1ccc(NC(=O)CCN(c2ccc(OC)cc2)S(=O)(=O)c2ccc(C)c(C)c2)cc1,-2,-6,.,.,.,-10
Oc1ccc(N=Nc2ccc3ccccc3c2)cc1,38,10,-1,54*,.,30
Cc1sc2ncnc(N3CCN(S(=O)(=O)c4ccccc4)CC3)c2c1C,34,5,.,.,.,74*
NC1=NC(=O)C(=Cc2ccccc2)S1,2,-15,.,.,.,4
O=C(CN1C2CCCC1CC(NC(=O)c1ccccc1)C2)Nc1ccccc1C(F)(F)F (stereo not drawn),6,51*,3,2,.,39
CCn1cnc2cc(NCc3nc4ccccc4n3C)ccc21,38,69*,13,46,5,86*
CCCn1c(N)c(C(=O)COc2ccc(Br)cc2F)c(=O)n(C)c1=O,4,22,-2,-3,20,1
CN(C)C(=O)c1ccc(-n2nc(C(F)(F)F)c3c2CCCC3)cc1,0,.,4,-8,7,59*
CC(N)=Nc1ccc([N+](=O)[O-])cc1,-9,10,-9,6,4,12
COc1ccc(C2(C(=O)c3ccccc3)C(=O)c3ccccc3C2=O)cc1,55*,-15,-4,7,26,17
Cc1ccc(Nc2nc(N)nc(CCl)n2)cc1,93*,-25,8,5,48,19
Cc1ccc(S(=O)(=O)N2CCC[C@H]2C(=O)OCC(=O)N2CCc3ccccc32)cc1,-10,6,.,.,.,-10
COc1cccc(NC(=O)c2cc3cccc(OC)c3o/c2=N\O)c1,.,.,11,17,.,.
COc1cccc(N2CCN(S(=O)(=O)c3cn(C)cn3)CC2)c1,-3,-14,0,-2,.,3
Cc1ccc2c(c1)N=C(c1ccccc1)CC(C(Cl)Cl)=N2,58*,-10,12,11,39,40
Cc1nn(-c2ncc(C(F)(F)F)cc2Cl)c(=O)n1-c1ccccc1F,0,0,-3,0,4,14
SMILES,C8 TRAIL sens,TROY signal inh,HSP90 refold inh,Platelet DG rel,PPC-1+TRAIL kill,TWEAK Fn14 block
CCCCCCCCCS(=O)(=O)N/N=C/c1cccc([N+](=O)[O-])c1,18,51*,1,0,21,18
CNC(=O)NC(=O)C(C)OC(=O)CCCc1nc2ccccc2s1 (stereo not drawn),-7,-39,6,-1,5,1
CCCc1cnc(Nc2nc(C(N)Cc3ccc(OC)cc3)cs2)nc1 (stereo not drawn),8,-3,.,.,.,-21
Cc1ccc(-c2csc(NC(=O)/C=C/c3cccs3)n2)cc1C,-3,3,4,3,-5,20
Cc1cc(=O)[nH]c2nnc(-c3ccc(Cl)cc3)n12,68*,-33,-1,-1,.,15
Cc1ccc(-c2noc(-c3ccccc3Br)n2)cc1,51*,24,-5,.,36,35
Cc1ccccc1Oc1ccc2c(c1)[C@@H]1C[C@H](N(C)C(=O)c3ccco3)[C@H]([C@H](C)O)C(=O)N1CC2,-6,-5,.,.,.,-1
